Laboratory results: PubChem BioAssay AID1619 (SRMLSC, 2009)
Out of some 220,000 compounds screened, about 830 (0.38%) were called active.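 How the source made its calls: active means compound inhibiting the enzyme by more than half at any dose during confirmatory dose-response retesting; inconclusive means strong single-dose inhibitors picked by rank but not retested; inactive means the rest.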 Only a sample is shown. Potency and affinity values are given separately.

target: Leucine aminopeptidase (Plasmodium falciparum (isolate 3D7)) (UniProt Q8IL11); experiment: P. falciparum M17LAP inhibitors, primary screen, biochemical, fluorogenic H-Leu-NHMec substrate, 1536-well (AID 1619); conditions: recombinant M17LAP, H-Leu-NHMec fluorogenic kinetic assay; at 30 µM; active compounds read high;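 further: plate controls were full reaction with DMSO carrier for no effect and no enzyme background for full effect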
Sequence (Q8IL11 whole entry, looked up): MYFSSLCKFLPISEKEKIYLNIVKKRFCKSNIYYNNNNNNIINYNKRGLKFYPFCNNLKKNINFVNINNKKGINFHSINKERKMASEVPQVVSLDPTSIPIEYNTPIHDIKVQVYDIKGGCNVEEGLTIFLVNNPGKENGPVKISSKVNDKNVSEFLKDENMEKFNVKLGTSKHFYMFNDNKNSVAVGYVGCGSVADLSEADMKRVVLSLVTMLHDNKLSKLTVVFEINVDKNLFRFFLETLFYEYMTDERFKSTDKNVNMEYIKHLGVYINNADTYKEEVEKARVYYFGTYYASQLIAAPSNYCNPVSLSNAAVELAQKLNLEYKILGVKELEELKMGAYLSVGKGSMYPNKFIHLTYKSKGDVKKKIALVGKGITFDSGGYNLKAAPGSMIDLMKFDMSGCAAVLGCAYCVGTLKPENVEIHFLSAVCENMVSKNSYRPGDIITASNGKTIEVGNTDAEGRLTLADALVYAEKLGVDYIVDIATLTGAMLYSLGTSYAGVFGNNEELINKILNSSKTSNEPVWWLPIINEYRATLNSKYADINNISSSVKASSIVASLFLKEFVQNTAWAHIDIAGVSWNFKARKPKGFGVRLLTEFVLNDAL

inhibition, inactive:
CSc1nsc(SC)c1CO -0.7%
CC(=O)Nc1c(O)nc(SCC(=O)Nc2ccc(C(C)=O)cc2)[nH]c1=O 21.4%
Cc1cccc(NC(=O)CSc2nc3nc(C)cc(C)c3c(=O)[nH]2)c1 15.8%
Cc1cccc(NC(=O)CSc2nc3c(c(=O)[nH]2)CCCC3)c1C 12.7%
Cc1cccc(NC(=O)CSc2nc3c(c(=O)[nH]2)CCC3)c1C 49.7%
CC(=O)Nc1c(O)nc(SCC(=O)Nc2c(C)cccc2C)[nH]c1=O 13.4%
Cc1cccc(NC(=O)CSc2nc(C)c(Cc3ccccc3)c(=O)[nH]2)c1 -0.73%
S=c1[nH]ncn1/N=C/c1cccc(Oc2ccccc2)c1 13.2%
Cc1ccc(CNc2ccc(S(=O)(=O)N3CCOCC3)cc2[N+](=O)[O-])cc1 -4.05%
CCCC1C2C(=O)N(c3ccccc3)C(=O)C2ON1c1ccccc1 (centres undefined) -10.4%
CCc1ccc(OC(=O)c2ccn(CC)n2)cc1 2.96%
CCOC(=O)c1c(C)[nH]c(C)c1C(=O)COC(=O)c1ccc(O)cc1 0.26%
O=C(O)c1ccccc1-c1ccccc1C(=O)Nc1ccccc1 -2.4%
Cc1ccc(NC(=O)c2ccccc2-c2ccccc2C(=O)O)cc1C 4.01%
O=C(CSc1nc2ccc(NC(=O)C3CCCCC3)cc2s1)NCC1CCCO1 (centres undefined) 2.95%
O=C(Nc1ccc(N2C(=O)C3CCCCC3C2=O)cc1Cl)c1cccs1 (centres undefined) -2.37%
Cc1cc(C(=O)COc2ccccc2C(N)=O)c(C)n1C1CC1 -2.25%
Cc1ccc(-n2c(C)cc(C(=O)COC(=O)c3c(C)noc3C)c2C)cc1 0.29%
Cc1cc(C(=O)COC(=O)c2ccc(O)cc2)c(C)n1CCc1ccc(F)cc1 13.2%
Cc1cc(C(=O)COC(=O)C2=NNC(=O)CC2)c(C)n1-c1ccccc1 7.43%
Cc1ccc(-n2c(C)cc(C(=O)COC(=O)C3=NNC(=O)CC3)c2C)cc1 30.1%
Cc1cc(C(=O)COC(=O)c2ccc[nH]c2=O)c(C)n1C 14.9%
Cc1cc(C(=O)COC(=O)c2ccc[nH]c2=O)c(C)n1-c1ccccc1F 8.77%
COCCn1c(C)cc(C(=O)COC(=O)c2ccc[nH]c2=O)c1C 49.1%
CCCn1c(SCC(=O)NC(=O)Nc2ccc(C)cc2C)n[nH]c1=O -6.72%
O=C(Cn1ccc([N+](=O)[O-])n1)NCCc1c[nH]c2ccccc12 -5.35%
C=CCn1c(=O)c2ccccc2n2c(SCC(=O)Nc3sc(C(=O)N(CC)CC)c(C)c3C(=O)OCC)nnc12 1.64%
O=C(N/N=C/c1ccc2c(c1)OCO2)c1cc(-c2ccc(F)cc2)nc2ccccc12 8.91%
CCCCn1nnnc1NCc1ccc(N2CCCC2)cc1 2.89%
COc1cccc(-n2cn[nH]c2=S)c1 -0.99%
O=C(NC1CCCC1)C(c1ccc(N2CCOCC2)cc1)N(Cc1ccco1)C(=O)c1ccco1 (centres undefined) 6.04%
Cc1ccc(-n2c(C)cc(C(=O)COc3c(CO)cc(F)cc3CO)c2C)cc1C 11.4%
CCOC(=O)c1cc(C)n(-c2ccc(OC)c(OC)c2)c1C 0.75%
CCC(=O)OCC(=O)c1cc(C)n(-c2ccc(Br)cc2)c1C 0.2%
COCC(=O)OCC(=O)c1cc(C)n(-c2ccc(Br)cc2)c1C 1.88%
COc1cc(C(=O)Nc2ccccc2-c2nnn(CC(N)=O)n2)cc(OC)c1OC -3.22%
C=CCn1c(-c2cccnc2Cl)nc2cc(Cl)c(Cl)cc21 -5.48%
Cc1noc(C)c1C(=O)NCCCc1ccccc1 6.89%
Cc1cc(C(=O)OCC(=O)N2CC(C)CC(C)C2)c(C)o1 (centres undefined) 40.9%
Cc1cc(C(=O)OCC(=O)N2c3ccccc3CC2C)c(C)o1 (centres undefined) -1.01%
O=C(O)c1cc2c(ccc3ccccc32)o1 6.36%
Cn1c(=O)cc(SCC(=O)NCC2COc3ccccc3O2)c2ccccc21 (centres undefined) -4.89%
Cc1nn(C)c(C)c1S(=O)(=O)N1CCC(C(=O)NCC2COc3ccccc3O2)CC1 (centres undefined) 17.1%
O=C(Cn1ccc2ccccc2c1=O)NCC1COc2ccccc2O1 (centres undefined) 10.9%
O=C(CN1C(=O)C2C3C=CC(C3)C2C1=O)NCc1ccccc1 (centres undefined) 18.9%
CCC1Oc2ccc(C)cc2N(CC(=O)NCC2COc3ccccc3O2)C1=O (centres undefined) 16.1%
O=C(CCC1COc2ccccc2O1)NCC1COc2ccccc2O1 (centres undefined) 15.9%
Cn1c(=O)oc2cc(S(=O)(=O)N3CCC(C(=O)NCC4COc5ccccc5O4)CC3)ccc21 (centres undefined) 3.08%
Cn1c(C(=O)O)c(CC(=O)Nc2ccc3c(c2)OCCO3)c2ccccc21 -6.24%
CCOc1ccc(NC(=O)CSc2nc3c([nH]c4ccccc43)c(=O)n2C)cc1 1.51%
CC(C)(C)c1cn(-c2ccccc2)c(=S)[nH]1 1.06%
O=c1c(Cc2ccc(F)cc2)c(O)ccn1Cc1ccc(F)cc1 -0.83%
CS(=O)(=O)N1CCC(C(=O)O)CC1 -6.86%
CCOC(=O)c1c(NC(=O)CC2SC(N)=NC2=O)sc2c1CCC(C)C2 (centres undefined) 3.54%
COC(=O)C(NC(=O)C(C)Oc1ccccc1)C(C)C (centres undefined) 1.41%
COc1ccc(C2=NN(c3nc(C(=O)O)cs3)C(O)(C(F)(F)F)C2)c(OC)c1 (centres undefined) 26.5%
CN(C)S(=O)(=O)c1ccc(Cl)c(NC(=O)COC(=O)c2cc(-c3ccccc3)nc3ccccc23)c1 15.3%
C[C@H](NC(=O)OCc1ccccc1)C(=O)NNC(=O)[C@H](Cc1ccccc1)NC(=O)OC(C)(C)C 12.1%
COc1cc(C2/C(=C(\O)c3cc(C)ccc3C)C(=O)C(=O)N2CCN(C)C)ccc1O (centres undefined) -5.88%
